Records with an inconclusive call do not appear. The source made the active and inactive calls. Calls come from the whole dose curve.

The test can be described thus: qHTS for Inhibitors of the Functional Ribonucleoprotein Complex (vRNP) of Lassa (LASV) Arenavirus: Viability assay - alamar blue signal for LASV Confirmatory Screen. The following applies: LASV vRNP counter-screen cells; series mostly up to 53.9 µM; activity change, negative = decreased viability: at the top concentration. (In general: qHTS replaces the single test concentration by a dilution series.)
As to `CC[C@@]1([C@@H]2O[C@@H]([C@H]3O[C@@](O)(CO)[C@H](C)C[C@H]3C)C[C@H]2C)CC[C@H]([C@]2(C)CC[C@]3(C[C@H](O)[C@@H](C)[C@@H]([C@@H](C)[C@@H](OC)[C@H](C)C(=O)O)O3)O2)O1`, the Potency was 4.21 µM (active). Turning to `CNCCCC1c2ccccc2C=Cc2ccccc21`, the Potency is 24.3 µM (active). Regarding `CC(O)C(O)[C@H]1CNc2nc(N)[nH]c(=O)c2N1` (some centres undefined), the “activity change, negative = decreased viability” value is 25.3% (inactive).

Regarding `CCCCCC[C@H]1C(=O)O[C@H](C)[C@H](NC(=O)c2cccc(NC=O)c2O)C(=O)O[C@@H](C)[C@@H]1OC(=O)CC(C)C`, the Potency was 0.0544 µM (active). Turning to `Fc1ccc(CNc2ncnc3ccc(F)cc23)cc1`, the Potency is 15.3 µM (active).

For the compound `C=C(C)[C@H]1Cc2c(ccc3c2O[C@@H]2COc4cc(OC)c(OC)cc4[C@@H]2C3=O)O1`, the Potency is 0.193 µM (active). With `COc1cc2c(cc1OC)CC(=O)N(CCCN(C)C[C@H]1Cc3cc(OC)c(OC)cc31)CC2`, the “activity change, negative = decreased viability” value is 3.57% (inactive). With `Nc1ccc([N+](=O)[O-])cc1O`, the Potency was 39.5 µM (active). As for `CCC(c1ccc(O)cc1)C(CC)c1ccc(O)cc1` (centres undefined), the “activity change, negative = decreased viability” value is -23.8% (inactive). Same read-out and setting: the same measure for `O=C(Nc1ccccc1)Nc1ccc(-c2ccc(C(=O)[C@H]3CCC[C@H]3C(=O)O)cc2)cc1`: -29.7% (inactive); for `Cc1cnc(NC(=O)C2=C(O)c3ccccc3S(=O)(=O)N2C)s1`: -18% (inactive).

Take `Cc1ncc([N+](=O)[O-])n1CC(C)O` (centres undefined): the “activity change, negative = decreased viability” value is -11.4% (inactive). For `Cc1cc2c(C(C)C)c(O)c(O)c(C=O)c2c(O)c1-c1c(C)cc2c(C(C)C)c(O)c(O)c(C=O)c2c1O`, the Potency is 21.7 µM (active).

For `CN1C(C(=O)Nc2ccccn2)=C(O)c2ccccc2S1(=O)=O`, the “activity change, negative = decreased viability” value is -0.843% (inactive). Take `CCC1OC2(C)C(O)C(/C=C/C=C/C=C/c3oc(=O)cc(OC)c3C)OC1(C)C2OC(C)=O` (centres undefined): the Potency was 0.109 µM (active). Turning to `CC(C)=CCC/C(C)=C/CC/C(C)=C/CC[C@]1(C)CCc2c(C)c(O)c(C)c(C)c2O1`, the activity change, negative = decreased viability is 6.56% [at 6 µM] (inactive).

As for `CC(=O)OCC(=O)[C@@]12N=C(C)O[C@H]1C[C@H]1[C@@H]3CCC4=CC(=O)C=C[C@]4(C)[C@@H]3[C@@H](O)C[C@@]12C`, the “activity change, negative = decreased viability” value was -42.9% (inactive). For `CCC[C@H](N[C@@H](C)C(=O)N1[C@@H]2CCCC[C@H]2C[C@H]1C(=O)O)C(=O)OCC`, the “activity change, negative = decreased viability” value was -18.7% (inactive).

Take `CCC(C)c1nccnc1OC` (centres undefined): the “activity change, negative = decreased viability” value is 6.84% [at 110 µM] (inactive).

On to `O=C1c2ccccc2-n2c1nc1ccccc1c2=O`, for which the Potency is 3.85 µM (active).

As for `C=C(C)C1Cc2c(ccc3c2OC2COc4cc(OC)c(OC)cc4C2C3=O)O1` (centres undefined), the Potency was 0.0968 µM (active). As to `CN(C)c1ccc(O)c2c1C[C@H]1C[C@H]3[C@H](N(C)C)C(=O)C(C(N)=O)=C(O)[C@@]3(O)C(=O)C1=C2O`, the “activity change, negative = decreased viability” value is -28.6% (inactive). Consider `CCCCC[C@H](O)/C=C/C=C/C/C=C\CCCC(=O)O`, for which the activity change, negative = decreased viability was 20.4% [at 0.666 µM] (inactive). As for `COC(=O)c1nc(Cl)c(Cl)nc1N`, the Potency is 1.93 µM (active).

Values taken from PubChem BioAssay AID1347081 (National Center for Advancing Translational Sciences (NCATS), 2019).
